Screens: PubChem, NMMLSC
Anthrax LF prot – anthrax lethal factor protease inhibition | multiplex microsphere protease cleavage assay, LF | P15917 | AID 588501 | inhibition, % at 10 µM | hit rate 0.12% among 360,000; also: plate controls were buffer without enzyme for full effect and enzyme alone for no effect
Target sequence (P15917 whole entry, looked up): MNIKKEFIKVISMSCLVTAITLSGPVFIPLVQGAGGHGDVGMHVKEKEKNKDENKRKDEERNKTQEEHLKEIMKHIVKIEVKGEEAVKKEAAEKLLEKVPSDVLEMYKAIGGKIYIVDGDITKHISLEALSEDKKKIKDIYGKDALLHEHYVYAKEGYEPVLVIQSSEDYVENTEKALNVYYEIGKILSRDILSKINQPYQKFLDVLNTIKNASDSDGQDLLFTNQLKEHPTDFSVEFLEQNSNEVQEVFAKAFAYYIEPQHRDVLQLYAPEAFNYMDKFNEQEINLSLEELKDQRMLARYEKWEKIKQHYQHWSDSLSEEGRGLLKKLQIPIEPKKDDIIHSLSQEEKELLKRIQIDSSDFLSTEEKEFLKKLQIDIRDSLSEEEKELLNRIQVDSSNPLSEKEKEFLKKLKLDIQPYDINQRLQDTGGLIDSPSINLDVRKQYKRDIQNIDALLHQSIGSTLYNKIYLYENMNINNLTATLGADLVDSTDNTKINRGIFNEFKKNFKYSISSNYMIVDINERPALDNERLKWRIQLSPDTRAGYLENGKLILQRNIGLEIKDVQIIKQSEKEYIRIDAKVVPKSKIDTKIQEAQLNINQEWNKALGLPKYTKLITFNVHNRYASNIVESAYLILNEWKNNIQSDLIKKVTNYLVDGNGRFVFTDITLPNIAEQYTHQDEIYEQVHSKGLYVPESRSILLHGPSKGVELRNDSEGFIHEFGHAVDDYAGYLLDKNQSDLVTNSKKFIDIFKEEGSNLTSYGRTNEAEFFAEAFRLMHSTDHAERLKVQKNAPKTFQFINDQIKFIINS
BoNT F protease – blocks Botulinum neurotoxin F light chain protease; inhibition, % at 10 µM; hit rate 0.22% among 360,000; Multiplex microsphere protease cleavage assay, flow cytometry; in the data active = inhibition above about 35%, passing the limit was not always enough; inconclusive = no clear call, values can overlap the other calls; also: plate controls were buffer without enzyme for full effect and enzyme alone for no effect
Autofluor counter – counter-screen for toxin protease inhibitors: compound fluorescence | compound autofluorescence counterscreen, microsphere flow cytometry; active compounds read high | fluorescence intensity (test concentration not listed) | hit rate 3.1% among 360,000 | AID 624483; in the data active = fluorescence intensity above about 16000; inconclusive = no clear call, values can overlap the other calls
BoNT-A LC inh2 – BoNT A light chain protease inhibition. multiplex microsphere protease substrate cleavage, flow cytometry. inhibition, % at 10 µM. hit rate 0.17% among 360,000. AID 588499; also: plate controls were buffer without enzyme for full effect and enzyme alone for no effect
* = called active by the depositor; ? = inconclusive; ! = a repeat was not active. A selection: hits, their analogues and other compounds. The true share with any hit is near 3.5%. Rule as the data show it, unless noted: active = inhibition above about 30%; inconclusive = no clear call, values can overlap the other calls; inactive = below that.

SMILES	Anthrax LF prot	BoNT F protease	Autofluor counter	BoNT-A LC inh2
O=C(Nc1nc(-c2ccccc2Cl)cs1)c1cccnc1	0	1	20683*	0
CCCCC(=O)Nc1ccc2oc(-c3ccncc3)nc2c1	6	4	6848	-1
O=S(=O)(c1ccc(F)cc1)N1CCN(c2ccccc2)CC1	0	-1	20200*	0
CCCCCNc1nc2sc3c(c2c(=O)n1-c1cccc(Cl)c1)CCN(C)C3	4	5	7508	5
CCCN(CCC)CCCNS(=O)(=O)c1ccc2c(c1)oc(=O)n2C	-8	-11	23740*	?
Cc1cc(N2CCN(Cc3ccccc3)CC2)n2nc(C)c(-c3ccccc3)c2n1	-4	-10	22404*	-5
C=CCOc1ccc(/C(CC)=N/O)c(OC)c1	-2	1	23301*	?
COC(=O)C1(C(=O)OC)NOC2C(=O)N(c3ccccc3)C(=O)C21 (stereo not drawn)	1	0	22517*	?
COc1ccc(C(=O)N2CCCC(c3nc(-c4cccs4)no3)C2)cc1 (stereo not drawn)	-4	-2	19734*	-2
O=C(CSc1nnc(SCC(=O)NCc2ccc3c(c2)OCO3)s1)NCc1ccc2c(c1)OCO2	4	7	9095	0
COc1cc(COc2ccc3c(C)c(CCC(=O)O)c(=O)oc3c2)cc(OC)c1OC	-5	-14	3610	-1
Oc1ccccc1NCC(O)Cn1ccc2ccccc21 (stereo not drawn)	0	-3	22217*	?
Cc1nc(N)sc1-c1csc(N(C)c2ccc(O)cc2)n1	-1	-6	23793*	0
O=C(Nc1cccc(-c2nc3ncccc3o2)c1)c1sc2cc(Cl)ccc2c1Cl	0	2	22567*	?
NC(=O)CSc1nnc(-c2cnccn2)n1-c1ccccc1	-1	-1	2835	0
CCSc1nnc(-c2ccncc2)n1Cc1ccccc1	-1	-1	16561*	?
COc1ccc(NC(=O)CSc2nnc(-c3ccccc3C)n2N)cc1	-1	-2	22454*	-2
Cc1cc(C(=O)N2CCC(C(N)=O)CC2)c(C)o1	-2	2	4165	-1
COCCNC(=O)c1c[nH]c2ccc(S(=O)(=O)N3CCOCC3)cc2c1=O	-3	1	5515	1
Cc1cc(Br)ccc1NC(=O)CN(C)C(=O)c1ccc2ccccc2n1	-15	-7	9206	-3
CSCCC(NC(=O)c1ccccc1)C(=O)N1CC(C)OC(C)C1 (stereo not drawn)	-7	-3	4054	-1
COc1ccc(S(=O)(=O)N2CCCC(C(=O)N3CCN(Cc4ccccc4)CC3)C2)cc1Cl (stereo not drawn)	1	4	3860	0
CSc1nnc(C2CCN(CC(=O)Nc3ccccc3N3CCOCC3)CC2)n1C(C)C	2	-16	3694	1
CCCc1cc(=O)n2[nH]c(-c3ccco3)nc2n1	-2	0	23273*	-1
Brc1ccc(CSc2nnc(-c3cnccn3)n2Cc2ccco2)cc1	-2	0	11396	0
SMILES	Anthrax LF prot	BoNT F protease	Autofluor counter	BoNT-A LC inh2
CC(=O)NC1(C(F)(F)F)C(=O)Nc2c1c(=O)[nH]c(=O)n2Cc1ccco1 (stereo not drawn)	4	-3	4819	0
COC(=O)[C@]12CCCCC=C1N(Cc1ccco1)C(=O)[C@H](CC(=O)NCCC(C)C)C2	-8	-3	4327	0
O=c1cc(O)nc(SCc2ccccc2)n1-c1ccccc1	-4	-4	24058*!	-2
O=C(Cc1c(F)cccc1Cl)N/N=C/c1cccnc1	8	-2	4101	0
COc1ccc(-c2nc(CSCC(=O)NC3CC3)c(C)o2)cc1OC	-2	2	5540	-1
Cc1nc2nc(NC(=O)c3ccco3)[nH]n2c(=O)c1C	-1	5	5388	2
Cc1ccc(-c2nnn(CC(=O)N(CC(=O)NC3CCCC3)c3cnc4ccccc4c3)n2)o1	-1	0	20315*	1
CC(C)CC(=O)CN1C(=O)C2(OCCO2)c2ccccc21	2	-1	23745*	-2
CCCOc1ccccc1Nc1nnc(C)c(=O)[nH]1	-4	-7	21083*	-5
COc1ccc(C2=NOC(C(=O)NC(C)(C)C)C2)cc1 (stereo not drawn)	-2	1	22564*	1
Cc1ccc(S(=O)(=O)N2CCN(C(=S)NCC3CCCO3)CC2)cc1 (stereo not drawn)	5	24	3966	3
C/C(=N\O)c1ccc(N2C(=O)C3CC=C(Cl)CC3C2=O)cc1 (stereo not drawn)	-3	-4	16899*	-2
Cc1ccccc1-c1nn[nH]n1	0	-5	21118*	-5
O=C(NCCc1cnc[nH]1)c1ccc(-c2ccccc2)cc1	-5	16	3714	3
O=C(Nc1c(Cl)cc(Cl)cc1C(=O)NCCN1CCOCC1)c1ccc(Cl)cc1Cl	0	-1	16191*	0
COc1cccc(C(=O)Nc2ncc3c(n2)CC(C)CC3=O)c1 (stereo not drawn)	-3	-10	24790*	-5
N#CCCN1CCN(C2=NC(=O)C(=C3CCCCC3)S2)CC1	-2	0	22432*	0
CCOc1cccc(-c2nnc(SCC(=O)Nc3cc(OC)cc(OC)c3)n2N)c1	-2	-3	22656*	?
COc1cccc(CNc2nc(NC(C)C)nc3ccsc23)c1	-7	-2	3791	-1
Cc1ccc(NC(=O)CN2CCN(C(=O)c3ccco3)CC2)cc1	-3	9	3693	1
CC(NC(=O)C1CCCN(C(=O)N(C)C)C1)c1ccccc1 (stereo not drawn)	-2	-2	20508*	0
NC(=O)c1ccsc1NC(=O)COC(=O)c1cc(Cl)ccc1O	1	5	6540	1
CC(C)C(C)(C#N)NC(=O)CSc1nc(C2CCCCC2)n(-c2ccccc2)n1 (stereo not drawn)	-1	38*	2368	3
O=C1CCN(Cc2ccc(Br)cc2)CCN1[C@H](CO)Cc1ccccc1	3	-6	3777	-1
COc1cccc(C2CC(c3ccccc3Cl)Nc3ncnn32)c1 (stereo not drawn)	-7	5	18432*	4
SMILES	Anthrax LF prot	BoNT F protease	Autofluor counter	BoNT-A LC inh2
Cn1c(=O)oc2cc(S(=O)(=O)NCCC(=O)NC3CCCc4ccccc43)ccc21 (stereo not drawn)	-3	-2	20326*	-1
O=[N+]([O-])c1cccc(/C=C/c2ccc3cccc(O)c3n2)c1	-6	?	3962	-1
O=c1nc(-c2ccccc2Cl)c2cc(F)ccc2[nH]1	16	51*	4135	-1
CCn1c(C)cc(C)c(C#N)c1=O	-4	-4	3606	-1
COc1ccc(CNC(=O)CCS(=O)(=O)c2ccc3c(c2)NC(=O)CS3)cc1	-1	4	5658	1
Cc1nnc(SCC(=O)Nc2nc(-c3ccccc3)cs2)n1N	-3	-1	22717*	-1
CC(CN1CCCCC1)OC(=O)/C=C/c1ccccc1 (stereo not drawn)	-1	36*	3373	0
Nc1c(C2=NCCO2)nnn1Cc1ccccc1	-9	-9	17624*	-3
Cc1cc(Cl)ccc1OCC(=O)NCc1ccncc1	-5	-3	8121	0
